According to PubChem BioAssay (Tox21):
Several values for one entry are separate records, joined by “and”; a condition that tells them apart may be missing. Identical values can stand only once. Inconclusive results are not listed. Activity calls are given as the source filed them. Unless noted, the call rests on the fitted dose curve.

How the values were obtained:
[1] = qHTS assay to identify small molecule antagonists of the sonic hedgehog signaling (Shh) pathway (AID 1259369); details: NIH/3T3 Gli1-Luc reporter, Shh antagonist, luminescence 24 h; series mostly up to 92.4 µM; further: nearly all actives have a fitted effect of over 45% in size; further: potency means the concentration at half of the fitted maximal effect
Outline: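 Screening used 3T3Gli1-Luc cells at 2,000 per well, compounds delivered in DMSO, and conditioned medium as agonist stimulus; plates incubated 24hr at 37 C and 5% CO2 before a 30min luciferase step.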

[2] = target: Estrogen receptor beta (Homo sapiens) (UniProt Q92731); assay: qHTS assay to identify small molecule agonists of the estrogen receptor beta (ER-beta) signaling pathway (AID 1259377; active means well fitted activation curve with a large enough effect in the signal ratio in the repeat runs, not every such curve was filed as active; the % refers to the signal ratio); details: ER-beta-UAS-bla HEK293T, beta-lactamase FRET ratio, 16 h; series mostly up to 92.4 µM
Outline: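 Screening used GripTite ER-beta-UAS-bla cells held in 2% charcoal-stripped FBS medium. After overnight (16 hr) compound incubation at 37C, beta-lactamase activity was detected with a FRET substrate by fluorescence.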

[3] = target: Estrogen receptor beta (Homo sapiens) (UniProt Q92731); assay: qHTS assay to identify small molecule antagonists of the estrogen receptor beta (ER-beta) signaling pathway (AID 1259378; active means well fitted inhibition curve with a large enough effect in the signal ratio in the repeat runs, not every such curve was filed as active; the % refers to the signal ratio); details: ER-beta-UAS-bla HEK293T, beta-lactamase FRET ratio, 16 h; series mostly up to 92.4 µM
Outline: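 Antagonist mode: compounds added to beta-lactamase reporter HEK293T ER-beta-UAS cells stimulated with E2 (1nM final), 16 hr at 37C. LiveBLAzer B/G FRET substrate, 2 hours room temperature, fluorescence read-out.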

[4] = qHTS assay to identify small molecule agonists of the androgen receptor (AR) signaling pathway in the presence of an antagonist - cell viability counter screen (AID 1259379; active means well fitted curve in the direction sought with a large enough effect in the repeat runs; an effect the other way counts as inactive or inconclusive;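 further: MDA-kb2 human breast cancer cells carrying an MMTV luciferase reporter; nearly all actives have a fitted effect of over 25% in size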); details: MDA-kb2 viability, CellTiter-Fluor, 16 h; series mostly up to 92.4 µM
Outline: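 In MDA-kb2 cells (human breast carcinoma, MMTV-luciferase), compounds at 15 concentrations plus 3.0uM nilutamide; 16 hr, 37C, 0% CO2; CellTiter-Fluor fluorescence read for viability.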

[5] = qHTS assay to identify small molecule agonists of the estrogen receptor beta (ER-beta) signaling pathway - cell viability counter screen (AID 1259380; active means well fitted curve in the direction sought with a large enough effect in the repeat runs; an effect the other way counts as inactive or inconclusive; further: nearly all actives have a fitted effect of over 30% in size); details: ER-beta-bla HEK293T viability, CellTiter-Glo luminescence, 16 h; series mostly up to 92.4 µM
Outline: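 Viability of ER-beta-UAS-bla HEK293T cells was determined by CellTiter-Glo luminescence following 16 hr treatment with test compounds at 37C.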

[6] = qHTS assay to identify small molecule antagonists of the estrogen receptor beta (ER-beta) signaling pathway - cell viability counter screen (AID 1259382; active means well fitted curve in the direction sought with a large enough effect in the repeat runs; an effect the other way counts as inactive or inconclusive;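 further: HEK293T cells carrying ER-beta-UAS-bla reporter stimulated with estradiol; nearly all actives have a fitted effect of over 55% in size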); details: ER-beta-UAS-bla HEK293T viability, CellTiter-Glo luminescence, 16 h; series mostly up to 92.4 µM
Outline: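 Tox21 10K library tested in qHTS format on ER-beta-bla HEK293T cells stimulated with 1nM E2; 16 hr treatment at 37C. Same-well CellTiter-Glo luminescence served as the cell viability measure.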

[7] = qHTS assay to identify small molecule agonists or antagonists of the thyroid stimulating hormone receptor (TSHR) signaling pathway - wild type cell line counter screen (AID 1259384); details: HEK293 wild type, cAMP HTRF counter-screen, stronger effect = higher value; series mostly up to 92.4 µM
Outline: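 Counter screen in untransfected Hek293: compounds (15-point titration, triplicate) plus phosphodiesterase inhibitor Ro20-1724 added after 18 h plating; 30 min RT. Intracellular cAMP via competitive d2/cryptate immunoassay, 1 h incubation.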

[8] = qHTS assay to identify small molecule agonists of the estrogen receptor alpha (ER-alpha) signaling pathway in the presence of an antagonist - cell viability counter screen (AID 1259386; active means well fitted curve in the direction sought with a large enough effect in the repeat runs; an effect the other way counts as inactive or inconclusive;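 further: cells exposed to compounds for 22 h at 37 °C before the viability read; nearly all actives have a fitted effect of over 30% in size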; further: potency means the concentration at half of the fitted maximal effect); details: VM7Luc4E2 viability, CellTiter-Fluor fluorescence, 22 h; series mostly up to 92.4 µM
Outline: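 Fluorescent CellTiter-Fluor viability signal from VM7Luc4E2 cells, with the reagent added during the final hour of a 22hr compound exposure at 37C in the presence of 10.0nM ICI-182,780.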

[9] = target: Progesterone receptor (Homo sapiens) (UniProt P06401); assay: qHTS assay to identify small molecule agonists of the progesterone receptor (PR) signaling pathway (AID 1346784); details: PR-UAS-bla HEK293T, beta-lactamase FRET ratio, 16 h; series mostly up to 92.4 µM; further: nearly all actives have a fitted effect of over 30% in size
Outline: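 Seed PR-UAS-bla HEK 293T cells (2% charcoal-stripped FBS), incubate 6 hr at 37C; add compounds in DMSO, 16 hr at 37C; add LiveBLAzer B/G substrate, 2 hr RT; read fluorescence intensity.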

[10] = target: Progesterone receptor (Homo sapiens) (UniProt P06401); assay: qHTS assay to identify small molecule antagonists of the progesterone receptor (PR) signaling pathway (AID 1346795; active means well fitted inhibition curve with a large enough effect in the signal ratio in the repeat runs, not every such curve was filed as active; the % refers to the signal ratio); details: PR-UAS-bla HEK293T, beta-lactamase FRET ratio, 16 h; series mostly up to 92.4 µM
Outline: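 Screening used a GripTite HEK293T line with PR-responsive UAS-beta-lactamase. Cells were challenged with compound in the presence of 1 nM R5020 final for 16 hr at 37C; B/G FRET substrate, 2 hr room temperature, fluorescence.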

[11] = qHTS assay to identify small molecule antagonists of the progesterone receptor (PR) signaling pathway - cell viability counter screen (AID 1346798; active means well fitted curve in the direction sought with a large enough effect in the repeat runs; an effect the other way counts as inactive or inconclusive; further: nearly all actives have a fitted effect of over 50% in size); details: PR-UAS-bla HEK293T viability, CellTiter-Glo luminescence, 16 h; series mostly up to 92.4 µM
Outline: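 Measures cytotoxicity in parallel with the PR antagonist reporter read: HEK293T PR-UAS-bla cells get compound and R5020 for 16 hr, and remaining viable cells are quantified by CellTiter-Glo luminescence.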

[12] = qHTS assay to identify small molecule agonists of the progesterone receptor (PR) signaling pathway - cell viability counter screen (AID 1346799); details: PR-UAS-bla HEK293T viability, CellTiter-Glo luminescence, 16 h; series mostly up to 92.4 µM; further: nearly all actives have a fitted effect of over 45% in size
Outline: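 Using the same plates as the PR reporter screen, HEK293T PR-UAS-bla cells received compounds for 16 hr at 37C and were then lysed with CellTiter-Glo; luminescence was read 30 min later at room temperature.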

[13] = qHTS assay to identify small molecule antagonists of the TGF-beta/Smad signaling pathway - cell viability counter screen (AID 1346824; active means well fitted curve in the direction sought with a large enough effect in the repeat runs; an effect the other way counts as inactive or inconclusive; further: nearly all actives have a fitted effect of over 50% in size); details: SBE-bla HEK293T viability, CellTiter-Glo luminescence; series mostly up to 76.8 µM
Outline: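 Cytotoxicity counter-screen run in the same wells as the beta-lactamase Smad reporter read: CellTiter-Glo luminescence after 30 min at room temperature. HEK 293T SBE-bla cells had 5 hr compound exposure at 37 C with TGF-beta1 (0.25 ng/mL stock).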

[14] = qHTS assay to identify small molecule agonists of the TGF-beta/Smad signaling pathway - cell viability counter screen (AID 1346829; active means well fitted curve in the direction sought with a large enough effect in the repeat runs; an effect the other way counts as inactive or inconclusive; further: top concentration of the series differs between compounds; nearly all actives have a fitted effect of over 45% in size); details: SBE-bla HEK293T viability, CellTiter-Glo luminescence, 5 h; series mostly up to 76.8 µM
Outline: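 Luminescence from CellTiter-Glo, read after a 30 min room-temperature incubation, gives cell viability of SBE-bla HEK 293T cells treated 5 hr with compounds at 37 C.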

[15] = qHTS assay to identify small molecule agonists of the TGF-beta/Smad signaling pathway (AID 1346859; active means well fitted activation curve with a large enough effect in the signal ratio in the repeat runs, not every such curve was filed as active; the % refers to the signal ratio); details: SBE-bla HEK293T, TGF-beta/Smad beta-lactamase reporter, 5 h; series mostly up to 76.8 µM
Outline: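 Beta-lactamase reporter activity downstream of Smad binding elements was measured in stably transfected HEK 293T cells; compounds were incubated for 5 hr, substrate for 2 hr at room temperature.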

[16] = target: Thyrotropin-releasing hormone receptor (Homo sapiens) (UniProt P34981); assay: qHTS assay to identify small molecule antagonists of the thyrotropin-releasing hormone receptor (TRHR) signaling pathway (AID 1346877; active means well fitted inhibition curve with a large enough effect in the repeat runs, not every such curve was filed as active; further: potency means the concentration at half of the fitted maximal effect); details: TRHR-HEK293, TRH-induced calcium fluorescence, antagonist mode; series mostly up to 51.3 µM
Outline: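 In this cell-based calcium flux format, HEK293 cells expressing TRHR received test compound for 5 min before the agonist TRH (1 nM final). Dye loading lasted 2 h at 37 °C.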

[17] = target: Thyrotropin-releasing hormone receptor (Homo sapiens) (UniProt P34981); assay: qHTS assay to identify small molecule agonists of the thyrotropin-releasing hormone receptor (TRHR) signaling pathway (AID 1346891); details: TRHR-HEK293 calcium fluorescence, agonist mode; series mostly up to 57.6 µM
Outline: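 Overnight-plated (18 h, 37 °C, 5% CO2) TRHR-Hek293 cells; 2 h calcium dye at 37 °C; compound in DMSO; 3-min kinetic fluorescence read.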

[18] = target: Estrogen receptor (Homo sapiens) (UniProt P03372); assay: qHTS assay to identify small molecule agonists of the estrogen receptor alpha (ER-alpha) signaling pathway in the presence of an antagonist (AID 1259383); details: VM7Luc4E2 cells, ERE-luciferase, +ICI-182,780, 22 h; series mostly up to 92.4 µM; further: nearly all actives have a fitted effect of over 15% in size; further: potency means the concentration at half of the fitted maximal effect; on activation: top concentration of the series differs between compounds
Outline: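 In VM7Luc4E2 cells, 4,000 per well, compounds at 15 concentrations were co-incubated 22hr at 37C with 10.0nM final ICI-182,780. Luminescence from the stably transfected 4×ERE-luciferase reporter was recorded 30min after ONE-Glo addition.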

[19] = target: Thyrotropin receptor (Homo sapiens) (UniProt P16473); assay: qHTS assay to identify small molecule antagonists of the thyroid stimulating hormone receptor (TSHR) signaling pathway (AID 1259385); details: TSHR-HEK293 cAMP HTRF, TSH-stimulated antagonist mode; series mostly up to 92.4 µM; further: nearly all actives have a fitted effect of over 20% in size
Outline: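 Antagonist mode: compound-treated TSHR-expressing HEK293 cells were stimulated with 1.5 ng/mL TSH (final) in presence of Ro20-1724 for 30 min at RT. HTRF cAMP detection after 1 h; each compound tested at 15 concentrations, triplicate.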

[20] = target: Androgen receptor (Homo sapiens) (UniProt P10275); assay: qHTS assay to identify small molecule agonists of the androgen receptor (AR) signaling pathway in the presence of an antagonist (AID 1259381); details: MDA-kb2 MMTV-luciferase, AR agonist + nilutamide, 16 h; series mostly up to 92.4 µM; further: nearly all actives have a fitted effect of over 15% in size
Outline: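 Here, 15-concentration compound series were pin-transferred onto MDA-kb2 MMTV-luciferase cells already dosed with nilutamide (3.0uM final). After 16hr at 37C, ONE-Glo was added and luminescence read 30min later at room temperature.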

Measured: Potency

Androgen receptor (Homo sapiens), sequence (P10275 whole entry, looked up): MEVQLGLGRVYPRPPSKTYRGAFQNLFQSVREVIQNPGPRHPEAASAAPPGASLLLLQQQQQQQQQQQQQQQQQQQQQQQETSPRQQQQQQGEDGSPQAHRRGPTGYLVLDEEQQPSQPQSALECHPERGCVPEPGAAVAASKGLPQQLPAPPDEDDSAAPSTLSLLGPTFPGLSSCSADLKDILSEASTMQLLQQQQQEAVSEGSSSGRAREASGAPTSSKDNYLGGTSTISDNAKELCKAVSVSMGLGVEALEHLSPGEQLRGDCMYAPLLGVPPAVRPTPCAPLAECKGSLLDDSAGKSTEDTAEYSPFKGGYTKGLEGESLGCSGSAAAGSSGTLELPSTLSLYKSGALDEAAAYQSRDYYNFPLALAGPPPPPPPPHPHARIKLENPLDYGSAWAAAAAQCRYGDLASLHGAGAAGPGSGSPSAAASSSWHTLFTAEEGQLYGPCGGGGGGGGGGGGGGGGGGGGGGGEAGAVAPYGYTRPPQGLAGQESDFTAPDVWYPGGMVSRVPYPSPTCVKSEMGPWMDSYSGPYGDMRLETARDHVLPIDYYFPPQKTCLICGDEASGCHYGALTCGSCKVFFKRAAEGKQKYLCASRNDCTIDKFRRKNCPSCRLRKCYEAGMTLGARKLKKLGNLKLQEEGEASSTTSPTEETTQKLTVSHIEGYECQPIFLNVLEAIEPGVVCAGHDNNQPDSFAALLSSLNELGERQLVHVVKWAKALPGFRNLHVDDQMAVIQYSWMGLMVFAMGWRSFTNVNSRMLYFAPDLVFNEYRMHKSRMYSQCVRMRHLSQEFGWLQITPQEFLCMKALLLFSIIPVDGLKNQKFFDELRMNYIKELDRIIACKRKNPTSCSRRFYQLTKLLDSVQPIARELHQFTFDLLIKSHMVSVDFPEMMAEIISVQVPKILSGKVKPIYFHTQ
Estrogen receptor beta (Homo sapiens), sequence (Q92731 whole entry, looked up): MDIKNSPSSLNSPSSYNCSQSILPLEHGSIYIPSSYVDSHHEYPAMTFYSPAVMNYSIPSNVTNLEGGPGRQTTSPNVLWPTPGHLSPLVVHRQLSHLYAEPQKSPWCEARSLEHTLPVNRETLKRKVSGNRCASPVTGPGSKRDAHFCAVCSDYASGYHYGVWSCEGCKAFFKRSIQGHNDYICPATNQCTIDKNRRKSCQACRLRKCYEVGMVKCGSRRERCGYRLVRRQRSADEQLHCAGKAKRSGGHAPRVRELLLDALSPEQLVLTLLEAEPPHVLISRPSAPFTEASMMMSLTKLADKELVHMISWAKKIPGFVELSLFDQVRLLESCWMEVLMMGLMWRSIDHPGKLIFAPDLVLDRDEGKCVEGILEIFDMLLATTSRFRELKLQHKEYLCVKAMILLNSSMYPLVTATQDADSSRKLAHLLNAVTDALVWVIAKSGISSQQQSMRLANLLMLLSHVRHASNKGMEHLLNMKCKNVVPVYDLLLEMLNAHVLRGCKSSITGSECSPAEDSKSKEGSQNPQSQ
Thyrotropin-releasing hormone receptor (Homo sapiens), sequence (P34981 whole entry, looked up): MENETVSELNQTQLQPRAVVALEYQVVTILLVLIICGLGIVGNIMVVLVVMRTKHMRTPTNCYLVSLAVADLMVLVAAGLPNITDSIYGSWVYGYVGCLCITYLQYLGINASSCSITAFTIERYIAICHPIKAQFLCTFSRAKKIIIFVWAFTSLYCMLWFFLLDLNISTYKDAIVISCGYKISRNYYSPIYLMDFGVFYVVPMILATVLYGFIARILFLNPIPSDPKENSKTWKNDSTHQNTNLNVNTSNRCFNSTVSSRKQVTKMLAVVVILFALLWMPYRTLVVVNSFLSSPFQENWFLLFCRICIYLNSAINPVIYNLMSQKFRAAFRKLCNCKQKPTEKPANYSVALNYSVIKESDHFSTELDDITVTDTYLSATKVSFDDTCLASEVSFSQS
Progesterone receptor (Homo sapiens), sequence (P06401 whole entry, looked up): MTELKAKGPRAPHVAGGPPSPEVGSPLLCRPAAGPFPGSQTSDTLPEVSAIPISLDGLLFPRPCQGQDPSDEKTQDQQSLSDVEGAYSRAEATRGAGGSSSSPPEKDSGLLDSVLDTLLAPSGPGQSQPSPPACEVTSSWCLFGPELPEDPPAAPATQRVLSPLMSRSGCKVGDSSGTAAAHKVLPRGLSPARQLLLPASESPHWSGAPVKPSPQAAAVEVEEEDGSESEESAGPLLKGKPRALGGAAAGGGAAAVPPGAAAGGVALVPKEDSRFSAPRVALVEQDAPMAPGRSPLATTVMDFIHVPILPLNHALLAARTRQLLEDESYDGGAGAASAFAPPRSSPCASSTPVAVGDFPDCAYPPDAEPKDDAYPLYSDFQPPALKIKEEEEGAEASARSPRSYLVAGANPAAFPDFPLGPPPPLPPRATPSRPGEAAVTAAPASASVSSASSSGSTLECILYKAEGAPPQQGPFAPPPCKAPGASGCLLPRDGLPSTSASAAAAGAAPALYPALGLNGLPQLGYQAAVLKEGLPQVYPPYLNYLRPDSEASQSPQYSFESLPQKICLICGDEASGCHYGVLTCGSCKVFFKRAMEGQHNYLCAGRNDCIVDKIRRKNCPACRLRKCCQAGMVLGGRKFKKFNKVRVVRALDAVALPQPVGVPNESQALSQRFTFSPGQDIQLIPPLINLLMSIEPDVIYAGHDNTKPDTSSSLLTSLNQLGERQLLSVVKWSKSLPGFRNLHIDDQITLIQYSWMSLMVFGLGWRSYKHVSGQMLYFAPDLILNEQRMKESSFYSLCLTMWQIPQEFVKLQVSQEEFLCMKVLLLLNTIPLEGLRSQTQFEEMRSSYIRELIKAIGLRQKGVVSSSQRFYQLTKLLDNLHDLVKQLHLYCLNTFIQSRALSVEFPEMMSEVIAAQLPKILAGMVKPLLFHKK
Estrogen receptor (Homo sapiens), sequence (P03372 whole entry, looked up): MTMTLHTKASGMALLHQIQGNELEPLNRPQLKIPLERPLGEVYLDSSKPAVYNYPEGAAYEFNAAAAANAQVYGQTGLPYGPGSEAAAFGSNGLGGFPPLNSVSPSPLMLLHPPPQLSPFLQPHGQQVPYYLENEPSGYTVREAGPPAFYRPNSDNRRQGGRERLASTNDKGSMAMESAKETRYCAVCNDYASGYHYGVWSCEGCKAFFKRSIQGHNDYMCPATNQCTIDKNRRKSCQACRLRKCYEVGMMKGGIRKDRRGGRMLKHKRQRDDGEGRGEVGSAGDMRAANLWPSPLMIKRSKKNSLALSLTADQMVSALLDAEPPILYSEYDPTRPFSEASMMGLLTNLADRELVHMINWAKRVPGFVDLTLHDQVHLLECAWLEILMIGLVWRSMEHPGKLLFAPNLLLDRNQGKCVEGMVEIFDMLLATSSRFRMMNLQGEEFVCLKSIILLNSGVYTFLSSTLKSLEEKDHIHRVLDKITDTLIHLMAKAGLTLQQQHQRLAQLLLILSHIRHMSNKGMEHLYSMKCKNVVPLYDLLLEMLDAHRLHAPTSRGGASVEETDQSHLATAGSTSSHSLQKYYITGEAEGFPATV
Thyrotropin receptor (Homo sapiens), sequence (P16473 whole entry, looked up): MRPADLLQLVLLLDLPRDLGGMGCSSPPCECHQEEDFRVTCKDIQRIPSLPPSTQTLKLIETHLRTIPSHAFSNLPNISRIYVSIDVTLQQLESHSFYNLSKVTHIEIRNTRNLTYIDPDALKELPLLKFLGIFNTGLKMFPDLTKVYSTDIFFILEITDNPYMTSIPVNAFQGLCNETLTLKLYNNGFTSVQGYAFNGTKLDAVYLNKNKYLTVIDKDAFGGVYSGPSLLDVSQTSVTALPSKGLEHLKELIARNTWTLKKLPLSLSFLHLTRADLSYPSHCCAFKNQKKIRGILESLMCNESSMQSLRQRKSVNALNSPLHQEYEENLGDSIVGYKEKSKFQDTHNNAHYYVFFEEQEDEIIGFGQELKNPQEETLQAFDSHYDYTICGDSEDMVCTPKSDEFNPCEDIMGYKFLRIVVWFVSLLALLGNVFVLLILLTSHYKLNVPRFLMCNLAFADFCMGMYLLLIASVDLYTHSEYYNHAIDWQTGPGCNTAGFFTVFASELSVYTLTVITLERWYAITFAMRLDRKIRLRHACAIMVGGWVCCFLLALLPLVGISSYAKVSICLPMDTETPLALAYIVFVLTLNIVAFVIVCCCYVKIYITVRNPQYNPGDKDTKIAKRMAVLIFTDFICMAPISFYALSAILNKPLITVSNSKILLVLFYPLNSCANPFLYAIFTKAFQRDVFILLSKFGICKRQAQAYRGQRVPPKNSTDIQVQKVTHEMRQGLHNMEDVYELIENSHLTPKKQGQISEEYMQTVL

C=CCc1ccc(OC(=O)Cc2ccccc2)c(OC)c1
not listed: [18] | [19] | [20]
inactive: all other assays above

O=C1c2ccccc2C(=O)N1SC(Cl)(Cl)Cl
active: [1] 1.07 µM and 1.93 µM | [16] 33.3 µM
not listed: [3] | [4] | [5] | [13] | [20]
inactive: all other assays above

C=C(Cl)Cl
not listed: [2] | [3] | [14] | [16] | [17]
inactive: all other assays above

O=C([O-])c1ccccn1.O=C([O-])c1ccccn1.O=C([O-])c1ccccn1.[Cr+3]
not listed: [4] | [5] | [7] | [10] | [16] | [17] | [19] | [20]
inactive: all other assays above

O=C1CC[C@@]2(O)[C@H]3Cc4ccc(O)c5c4[C@@]2(CCN3CC2CC2)[C@H]1O5
not listed: [3] | [13] | [18] | [20]
inactive: all other assays above

c1ccc2sc(SNC3CCCCC3)nc2c1
active: [1] 61.1 µM
not listed: [3] | [5] | [10] | [14] | [20]
inactive: all other assays above

CN1CC[C@]23c4c5ccc(O)c4O[C@H]2[C@@H](O)CC[C@H]3[C@H]1C5
not listed: [3] | [7] | [12] | [19] | [20]
inactive: all other assays above

O=C=NC1CCCCC1
not listed: [4] | [5] | [11] | [20]
inactive: all other assays above

O=C(Cl)OCCOCCOC(=O)Cl
not listed: [2] | [3] | [12] | [14] | [16] | [17]
inactive: all other assays above

CC(C)(C)NCC(O)c1cc(Cl)c(N)c(C(F)(F)F)c1 (stereo not given)
not listed: [3] | [7] | [8] | [14]
inactive: all other assays above

O=C(O)C(Cl)(Cl)Br
not listed: [3] | [4] | [5] | [18] | [20]
inactive: all other assays above

CNC(=O)Oc1cccc(N=CN(C)C)c1
not listed: [2] | [4] | [12] | [20]
inactive: all other assays above

CC(C)(C)N(NC(=O)c1ccc(Cl)cc1)C(=O)c1ccccc1
active: [8] 4.83 µM
not listed: [3] | [5] | [7] | [10] | [19]
inactive: all other assays above

CCC1(C2=NCCN2)Cc2ccccc2O1 (stereo not given)
active: [18] 3.35 µM
not listed: [2] | [3]
inactive: all other assays above
